# Compound activity (PubChem BioAssay)
# Most compounds without a hit are left out; they make up all but 3.3% or so of the library.
# DRD3 agonist – D3 dopamine receptor (human) agonism; P35462; D3R DiscoveRx beta-arrestin cells, luminescence, 90 min; max activation, %; actives 0.58% (n = 410,000); AID 652048; in the data active = max activation above about 30%; also: 0% is about no effect
#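 Agonist mode: compounds and dopamine controls were applied to plated cells for 90 min at 37 degrees C after an overnight attachment at 1500 cells/well. Luminescent read-out followed 30 - 60 minutes at room temperature with DiscoveRx detection reagent.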
# PI4K2A block – PI4K2A (human) kinase inhibition | purified PI4K2A, ADP-Glo luminescence, 1 h; hits give low values | activity change, negative = inhibition, % at 76.9 µM | actives 0.13% (n = 420,000) | AID 1346378; in the data active = activity change below about -50%; inconclusive = mostly about -30% to -49%;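 also: -100% = wells without enzyme as full effect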
# Target sequence (Q9BTU6 whole entry, looked up): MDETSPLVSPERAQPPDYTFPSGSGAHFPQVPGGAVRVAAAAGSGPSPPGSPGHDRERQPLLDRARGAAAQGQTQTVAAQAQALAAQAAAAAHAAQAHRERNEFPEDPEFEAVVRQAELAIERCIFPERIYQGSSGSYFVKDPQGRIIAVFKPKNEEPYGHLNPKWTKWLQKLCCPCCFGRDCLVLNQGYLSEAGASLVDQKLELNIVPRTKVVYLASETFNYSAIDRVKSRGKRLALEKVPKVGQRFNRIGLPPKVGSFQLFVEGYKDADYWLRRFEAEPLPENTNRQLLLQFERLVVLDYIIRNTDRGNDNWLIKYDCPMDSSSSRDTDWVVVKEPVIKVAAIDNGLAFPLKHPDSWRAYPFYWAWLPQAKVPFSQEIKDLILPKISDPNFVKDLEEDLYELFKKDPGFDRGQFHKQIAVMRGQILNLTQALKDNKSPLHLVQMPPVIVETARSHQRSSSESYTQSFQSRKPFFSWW
#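 In this quantitative HTS, ADP production by PI4K2A was quantified luminescently after 1 h at ambient temperature; 100 microM adenosine served as plate-quality control.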
# LDHA block – inhibitors of human lactate dehydrogenase A. P00338. purified LDHA, NADH/diaphorase-resazurin fluorescence; hits give low values. activity change, % (values are at about 110 or 230 µM). actives 0.15% (n = 480,000); in the data active = activity change below about -30%; inconclusive = mostly about -25% to -30%;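 also: plate controls were DMSO wells for no effect and wells without enzyme for full effect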
#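 Human LDH5 (2 nM) was incubated with 0.06 mM NADH and 0.2 mM pyruvate for 5 min at room temperature in Tris pH 7.4. Remaining NADH was coupled through diaphorase/resazurin, and resorufin fluorescence was read at 0 and 20 min.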
# DRD3 antagonist – antagonists of human D3 dopamine receptor | D3R cells, DiscoveRx beta-arrestin luminescence, antagonist mode; hits give low values | max response, negative = inhibition, % | actives 2.5% (n = 360,000); in the data active = max response below about -50%; inconclusive = no clear call, values can overlap the other calls; also: % is scaled to controls: 0 for no effect and ±100 for the full control effect
#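 Cells plated overnight at 1500 cells/well, then exposed to library compounds with dopamine controls for 90 minutes at 37 degrees C. DiscoveRx reagent added for 30–60 minutes at room temperature; luminescence read, quantitative HTS format.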
# PI5P4Ka inh – PI5P4K alpha (human) kinase inhibition; P48426; PI5P4Kalpha enzyme, ADP-Glo luminescence, 60 min; hits give low values; max response, %; actives 1.2% (n = 330,000); active = max response of -50% or lower; inconclusive = between -30% and -50%; inactive = -30% or higher; also: value at the top dose of about 77 µM; % is scaled to controls: 0 for no effect and ±100 for the full control effect
#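 Human PI5P4Kalpha with substrate in 0.038 M HEPES pH 7.4, 0.28 mM EGTA, 0.1% CHAPS, 5% DMSO; reaction started with 5 microM ATP (final), 60 min at room temperature. ADP formed read by ADP-Glo luminescence.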
# The depositor's hits bear a star; ? = inconclusive; . = no result shown; + = active, no number; ! = repeats disagree.
SMILES,DRD3 agonist,PI4K2A block,LDHA block,DRD3 antagonist,PI5P4Ka inh
CC(C)C[C@H](NC(=O)[C@H](C)n1nnc2ccccc2c1=O)C(=O)O,.,.,3,.,.
Cc1ccc(OCCOCCN2CCN(C)CC2)c([N+](=O)[O-])c1,-3,-4,-46*,-16,0
COC(=O)c1sc2nc(CN3CCc4ccccc4C3)[nH]c(=O)c2c1C,.,.,59,.,.
Cc1ccc2c(C)c(CCC(=O)Nc3ccc(F)cc3C)c(=O)oc2c1,.,.,1,.,.
CC1CC(C)CN(CCCSc2ccccc2)C1 (stereo not given),-10,-3,-15,-51*,0
CCOC(=O)c1sc(N2C(=O)C(O)=C(C(=O)c3ccco3)C2c2ccc([N+](=O)[O-])cc2)nc1C (stereo not given),0,1,-3,-20,-80*
CC(=O)Nc1ccc(C=NNc2ccc(S(=O)(=O)Nc3ccccc3C(=O)O)cc2[N+](=O)[O-])cc1,-6,-3,?,-10,-92*
Cc1ccc2ccccc2[n+]1[O-],.,.,5,.,.
CCC(CC)c1nnc(NC(=O)c2cc(=O)[nH]c3ccccc23)s1,.,.,-1,.,.
Cc1ccccc1NC(=O)c1ccc(Nc2c([N+](=O)[O-])cc([N+](=O)[O-])c3ccccc23)cc1,-10,-6,-4,-71*,1
Cc1cccc(-c2cc3nc4c(c(N5CCOCC5)n3n2)CCCC4)c1,11,-5,3,17,.
C=CCOc1ccc(NC(=O)C2CC2)cc1,.,.,4,.,.
Oc1c(N=Nc2ccc(F)cc2)ccc2ccccc12,-14,-10,30,?,-1
O=[N+]([O-])c1ccc(N2CCNCC2)cc1Sc1nc2ccccc2[nH]1,-16,0,-5,-66*,-4
CCNC(=O)C(C)NC(=O)c1ccc(OC)c(S(=O)(=O)N(C)C)c1 (stereo not given),.,.,2,.,.
CCNC(=O)C1=C(O)c2sccc2N(C)S1(=O)=O,-5,2,-2,7,-3
C#CCNC(=O)C1=C[C@@H](c2ccccc2)C[C@@H](OCCCCO)O1,-13,-4,1,-14,1
CCn1cc(S(=O)(=O)N2CCN(c3ccccc3OC)CC2)cn1,.,.,-16,.,.
CC(C)CNC(=S)NC1CC2CCC(C1)N2Cc1ccccc1 (stereo not given),-28,-2,-10,-75*,.
Cc1ccc(CN2CCC(C(=O)NCCC(C)C)CC2)o1,-6,-22,1,-64*,-1
Cc1cc2nc3c(=O)[nH]c(=O)[nH]c3nc2c([N+](=O)[O-])c1N,-13,-24,33,-18,-76*
CCN(C(=O)Cn1c(=O)c2c(ncn2CC)n(Cc2ccccc2)c1=O)C1CCS(=O)(=O)C1 (stereo not given),.,.,2,.,.
COc1ccc(OC)c(N/C=C/C(=O)c2ccccc2)c1,8,-52*,4,-22,-17
Cc1ccccc1NC(=S)NCC(c1cccnc1)N(C)C (stereo not given),2,-3,-4,1,5
CC(NC(=O)c1n[nH]c(=O)c2ccccc12)c1ccc(F)cc1F (stereo not given),.,.,-5,.,.
SMILES,DRD3 agonist,PI4K2A block,LDHA block,DRD3 antagonist,PI5P4Ka inh
O=C(c1cccc(S(=O)(=O)N2CCOCC2)c1)N1CCN(C/C=C/c2ccccc2)CC1,31*,-5,-2,0,5
O=Cc1ccc(C(=O)OCC(=O)NCc2ccco2)cc1,2,-2,-12,-5,-53*
CCOC(=O)C(C)Oc1cc2oc(=O)cc(CC)c2cc1Cl (stereo not given),.,.,8,.,.
C#CCNC(=O)CSc1cccs1,.,.,1,.,.
CCOc1ccccc1N1CCN(Cc2cccc(OC)c2O)CC1,-66,-2,6,-93*,.
O=C1C=CC(=O)N1,-85,1,-11,-83*,?
COC(=O)c1[nH]c2ccccc2c1NC(=O)CN1CCC(C(N)=O)(N2CCCCC2)CC1,1,4,-5,-54*,-2
CC(C)(C)NC(=O)CN1CCC(O)(c2ccccc2)CC1,-17,-1,4,+,.
CCCOc1ccc(C2C(C(=O)c3cc4ccccc4o3)=C(O)C(=O)N2CCN(C)C)cc1 (stereo not given),.,.,13,.,.
c1nc(N2CCN(Cc3ccc4c(c3)OCO4)CC2)c2[nH]cnc2n1,-9,-3,3,-62*,7
Cc1ccc(C)c2c1c1ccccc1n2C,10,0,6,6,26
Cc1c(C)n(C)c2ccc(C(=O)NCCCN3CCN(c4ccc(F)cc4)CC3)cc12,-19,3,-2,-56*,0
CCn1c(C(=O)NCc2ccccc2C)cc2oc3ccccc3c21,49*,2,-4,.,.
S=c1sc2c(s1)SC1C3CCC(C3)C1S2 (stereo not given),.,.,1,.,.
O=c1cc(-c2ccccc2)c2ccc(OCc3ccccc3)cc2o1,.,.,2,.,.
O=C(NC1(C(F)(F)F)C(=O)Nc2c1c(=O)[nH]c(=O)n2-c1ccc(Cl)cc1)c1cccs1 (stereo not given),.,.,-13,.,.
CC(C)(C)OC(=O)NCC(=O)Oc1cc2oc(=O)cc(-c3ccccc3)c2cc1Cl,-2,1,2,-9,-72*
Clc1nc(NCc2ccco2)c2ccccc2n1,.,.,-4,.,.
O=C(NC1CCN(Cc2ccccc2)CC1)c1ccccc1OCc1ccccc1,-23,0,0,-99*,-4
Cc1cc(C)c2c(=O)[nH]c(SCC(=O)NCc3ccccc3)nc2n1,-5,-1,2,-19,.
COc1ccc(C)cc1NC(=O)NC1CCN(Cc2ccccc2)CC1,-25,6,0,-83*,.
COC(=O)c1ccc(CCc2cc(O)c(Br)cc2O)cc1,-8,6,38,-6,-52*
CCOC(=O)c1cnc2ccc(C(=O)OC)cc2c1Nc1ccc2c(c1)OCCO2,8,5,-2,17,.
CCOc1cc(C2C3=C(CCCC3=O)OC3=C2C(=O)CCC3)cc(Br)c1OCC(=O)O,.,.,-33*,.,.
Cc1ccc(NC(=O)N(CCCN2CCOCC2)Cc2cccs2)cc1C,-11,1,-2,-68*,4
COc1ccc(OCCN2CCC(C(=O)NC(c3ccc(F)cc3)c3ncccc3C)CC2)cc1 (stereo not given),-14,3,-6,-85*,0
Cc1[nH]c(=O)nc(SCC(=O)Nc2ccc(F)cc2Cl)c1C#N,.,.,-2,.,.
COc1ccc2[nH]c3c(NCCC4=CCCCC4)ncnc3c2c1,-5,-4,5,1,-61*
CSc1ccc(C(=O)C2CCCN(C(=O)Cc3nonc3C)C2)cc1 (stereo not given),16,2,-5,-84*,5
